{"source": "paper PMC9911399", "about": "“Two distinct binding modes provide the RNA-binding protein RbFox with extraordinary sequence specificity”", "binders": {"B1": {"name": "GACUGGA (DNA:RNA)", "RNA": "GGGAGACCGGAAUUCAGAUUGUCCGACUGGAUUAAAUCCCGUCGUAGCCACCA", "DNA 1": "CAATCTGAATTCCGGTCTCCC", "DNA 2": "TGGTGGCTACGACGGGATT"}, "B2": {"name": "AUGUUUG (DNA:RNA)", "RNA": "B1 RNA with G25A, A26U, C27G, G29U, G30U, A31G", "DNA 1": "CAATCTGAATTCCGGTCTCCC", "DNA 2": "TGGTGGCTACGACGGGATT"}, "B3": {"name": "AUCAGUG (DNA:RNA)", "RNA": "B1 RNA with G25A, A26U, U28A, G30U, A31G", "DNA 1": "CAATCTGAATTCCGGTCTCCC", "DNA 2": "TGGTGGCTACGACGGGATT"}, "B4": {"name": "AGUUGGA (DNA:RNA)", "RNA": "B1 RNA with G25A, A26G, C27U", "DNA 1": "CAATCTGAATTCCGGTCTCCC", "DNA 2": "TGGTGGCTACGACGGGATT"}, "B5": {"name": "ACGCCGG (DNA:RNA)", "RNA": "B1 RNA with G25A, A26C, C27G, U28C, G29C, A31G", "DNA 1": "CAATCTGAATTCCGGTCTCCC", "DNA 2": "TGGTGGCTACGACGGGATT"}, "B6": {"name": "GAGGGUG (DNA:RNA)", "RNA": "B1 RNA with C27G, U28G, G30U, A31G", "DNA 1": "CAATCTGAATTCCGGTCTCCC", "DNA 2": "TGGTGGCTACGACGGGATT"}, "B7": {"name": "UGUUCUC (DNA:RNA)", "RNA": "B1 RNA with G25U, A26G, C27U, G29C, G30U, A31C", "DNA 1": "CAATCTGAATTCCGGTCTCCC", "DNA 2": "TGGTGGCTACGACGGGATT"}, "B8": {"name": "AGAUUUA (DNA:RNA)", "RNA": "B1 RNA with G25A, A26G, C27A, G29U, G30U", "DNA 1": "CAATCTGAATTCCGGTCTCCC", "DNA 2": "TGGTGGCTACGACGGGATT"}, "B9": {"name": "GCGCCAC (DNA:RNA)", "RNA": "B1 RNA with A26C, C27G, U28C, G29C, G30A, A31C", "DNA 1": "CAATCTGAATTCCGGTCTCCC", "DNA 2": "TGGTGGCTACGACGGGATT"}, "B10": {"name": "GUGGUUG (DNA:RNA)", "RNA": "B1 RNA with A26U, C27G, U28G, G29U, G30U, A31G", "DNA 1": "CAATCTGAATTCCGGTCTCCC", "DNA 2": "TGGTGGCTACGACGGGATT"}, "B11": {"name": "GUGGUGG (DNA:RNA)", "RNA": "B1 RNA with A26U, C27G, U28G, G29U, A31G", "DNA 1": "CAATCTGAATTCCGGTCTCCC", "DNA 2": "TGGTGGCTACGACGGGATT"}, "B12": {"name": "GUCGUGG (DNA:RNA)", "RNA": "B1 RNA with A26U, U28G, G29U, A31G", "DNA 1": "CAATCTGAATTCCGGTCTCCC", "DNA 2": "TGGTGGCTACGACGGGATT"}, "B13": {"name": "CUGGAGA (DNA:RNA)", "RNA": "B1 RNA with G25C, A26U, C27G, U28G, G29A", "DNA 1": "CAATCTGAATTCCGGTCTCCC", "DNA 2": "TGGTGGCTACGACGGGATT"}, "B14": {"name": "CUGGAUG (DNA:RNA)", "RNA": "GGGAGACCGGAAUUCAGAUUGUCCCUGGAUGUUAAAUCCCGUCGUAGCCACCA", "DNA 1": "CAATCTGAATTCCGGTCTCCC", "DNA 2": "TGGTGGCTACGACGGGATT"}, "B15": {"name": "UGGAUGU (DNA:RNA)", "RNA": "B14 RNA with C25U, U26G, G28A, A29U, U30G, G31U", "DNA 1": "CAATCTGAATTCCGGTCTCCC", "DNA 2": "TGGTGGCTACGACGGGATT"}, "B16": {"name": "UGCGAUC (DNA:RNA)", "RNA": "B14 RNA with C25U, U26G, G27C, G31C", "DNA 1": "CAATCTGAATTCCGGTCTCCC", "DNA 2": "TGGTGGCTACGACGGGATT"}, "B17": {"name": "UGGGGGA (DNA:RNA)", "RNA": "B1 RNA with G25U, A26G, C27G, U28G", "DNA 1": "CAATCTGAATTCCGGTCTCCC", "DNA 2": "TGGTGGCTACGACGGGATT"}, "B18": {"name": "UGCGAUG (DNA:RNA)", "RNA": "B14 RNA with C25U, U26G, G27C", "DNA 1": "CAATCTGAATTCCGGTCTCCC", "DNA 2": "TGGTGGCTACGACGGGATT"}, "B19": {"name": "CGGAUGU (DNA:RNA)", "RNA": "B14 RNA with U26G, G28A, A29U, U30G, G31U", "DNA 1": "CAATCTGAATTCCGGTCTCCC", "DNA 2": "TGGTGGCTACGACGGGATT"}, "B20": {"name": "UGGAUUU (DNA:RNA)", "RNA": "B14 RNA with C25U, U26G, G28A, A29U, G31U", "DNA 1": "CAATCTGAATTCCGGTCTCCC", "DNA 2": "TGGTGGCTACGACGGGATT"}, "B21": {"name": "UGGGAGA (DNA:RNA)", "RNA": "B14 RNA with C25U, U26G, U30G, G31A", "DNA 1": "CAATCTGAATTCCGGTCTCCC", "DNA 2": "TGGTGGCTACGACGGGATT"}, "B22": {"name": "UGGGAUG (DNA:RNA)", "RNA": "B14 RNA with C25U, U26G", "DNA 1": "CAATCTGAATTCCGGTCTCCC", "DNA 2": "TGGTGGCTACGACGGGATT"}, "B23": {"name": "CCCUGGA (DNA:RNA)", "RNA": "B1 RNA with G25C, A26C", "DNA 1": "CAATCTGAATTCCGGTCTCCC", "DNA 2": "TGGTGGCTACGACGGGATT"}, "B24": {"name": "UGCGCGA (DNA:RNA)", "RNA": "B1 RNA with G25U, A26G, U28G, G29C", "DNA 1": "CAATCTGAATTCCGGTCTCCC", "DNA 2": "TGGTGGCTACGACGGGATT"}, "B25": {"name": "CGUCGAU (DNA:RNA)", "RNA": "B14 RNA with U26G, G27U, G28C, A29G, U30A, G31U", "DNA 1": "CAATCTGAATTCCGGTCTCCC", "DNA 2": "TGGTGGCTACGACGGGATT"}, "B26": {"name": "AGGUGGG (DNA:RNA)", "RNA": "B1 RNA with G25A, A26G, C27G, A31G", "DNA 1": "CAATCTGAATTCCGGTCTCCC", "DNA 2": "TGGTGGCTACGACGGGATT"}, "B27": {"name": "CCUAAUC (DNA:RNA)", "RNA": "B14 RNA with U26C, G27U, G28A, G31C", "DNA 1": "CAATCTGAATTCCGGTCTCCC", "DNA 2": "TGGTGGCTACGACGGGATT"}, "B28": {"name": "CCCUUAA (DNA:RNA)", "RNA": "B1 RNA with G25C, A26C, G29U, G30A", "DNA 1": "CAATCTGAATTCCGGTCTCCC", "DNA 2": "TGGTGGCTACGACGGGATT"}, "B29": {"name": "AACGCGA (DNA:RNA)", "RNA": "B1 RNA with G25A, U28G, G29C", "DNA 1": "CAATCTGAATTCCGGTCTCCC", "DNA 2": "TGGTGGCTACGACGGGATT"}, "B30": {"name": "UCAGGUU (DNA:RNA)", "RNA": "B14 RNA with C25U, U26C, G27A, A29G, G31U", "DNA 1": "CAATCTGAATTCCGGTCTCCC", "DNA 2": "TGGTGGCTACGACGGGATT"}, "B31": {"name": "ACUCGCA (DNA:RNA)", "RNA": "B1 RNA with G25A, A26C, C27U, U28C, G30C", "DNA 1": "CAATCTGAATTCCGGTCTCCC", "DNA 2": "TGGTGGCTACGACGGGATT"}}, "note": "Residue numbers refer to the chain shown, from its start. Over roughly 16,000 sequences, “ka relative to ugcaugu” has its median near 0.0091; the highest 2% begin near 0.032. The list comes from a sample in which the highest values are over-represented; it also holds similar and randomly drawn sequences.", "data": [{"biological_target": "T1, RBFOX1 RRM (Homo sapiens, UniProt Q9NWB1 109-208)", "T1 sequence": "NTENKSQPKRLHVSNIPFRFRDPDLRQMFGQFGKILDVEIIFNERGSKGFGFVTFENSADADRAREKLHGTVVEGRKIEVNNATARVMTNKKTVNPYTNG", "assay": "EMSA; HiTS-Eq, 1 nM pool, 10 min; buffer printed only for the single-RNA assays: 10 mM Tris pH 7.5, 150 mM NaCl, 3.4 mM EDTA, 0.001% NP-40, 30 C", "conditions": "tags: His6 N-terminal (pET28a); label: 5' 32P", "how_it_was_run": "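Purified RbFox RRM, wild type or mutant, was incubated for 10 min in 50 µL with 1 nM of a 5′-radiolabelled RNA pool carrying 7 randomized nucleotides, whose flanks were annealed to DNA oligonucleotides, over a series of increasing protein concentrations. Unbound RNA was resolved on 8% native PAGE, cut out, reverse-transcribed, barcoded by PCR and sequenced on an Illumina HiSeq 2500. Relative association constants were derived from changes in read counts for each RNA species versus the control reaction and normalised to the cognate motif.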", "values": [{"binder": "B1", "binding signal": "0.0138 KA relative to UGCAUGU"}, {"binder": "B2", "binding signal": "0.0211 KA relative to UGCAUGU"}, {"binder": "B3", "binding signal": "0.00865 KA relative to UGCAUGU"}, {"binder": "B4", "binding signal": "0.00398 KA relative to UGCAUGU"}, {"binder": "B5", "binding signal": "0.00777 KA relative to UGCAUGU"}, {"binder": "B6", "binding signal": "0.0242 KA relative to UGCAUGU"}, {"binder": "B7", "binding signal": "0.0181 KA relative to UGCAUGU"}, {"binder": "B8", "binding signal": "0.00707 KA relative to UGCAUGU"}, {"binder": "B9", "binding signal": "0.00734 KA relative to UGCAUGU"}, {"binder": "B10", "binding signal": "0.0321 KA relative to UGCAUGU"}, {"binder": "B11", "binding signal": "0.0237 KA relative to UGCAUGU"}, {"binder": "B12", "binding signal": "0.0185 KA relative to UGCAUGU"}, {"binder": "B13", "binding signal": "0.0188 KA relative to UGCAUGU"}, {"binder": "B14", "binding signal": "0.0353 KA relative to UGCAUGU"}, {"binder": "B15", "binding signal": "0.0494 KA relative to UGCAUGU"}, {"binder": "B16", "binding signal": "0.0166 KA relative to UGCAUGU"}, {"binder": "B17", "binding signal": "0.0155 KA relative to UGCAUGU"}, {"binder": "B18", "binding signal": "0.0369 KA relative to UGCAUGU"}, {"binder": "B19", "binding signal": "0.0261 KA relative to UGCAUGU"}, {"binder": "B20", "binding signal": "0.0242 KA relative to UGCAUGU"}, {"binder": "B21", "binding signal": "0.025 KA relative to UGCAUGU"}, {"binder": "B22", "binding signal": "0.0414 KA relative to UGCAUGU"}, {"binder": "B23", "binding signal": "0.013 KA relative to UGCAUGU"}, {"binder": "B24", "binding signal": "0.0211 KA relative to UGCAUGU"}, {"binder": "B25", "binding signal": "0.00831 KA relative to UGCAUGU"}, {"binder": "B26", "binding signal": "0.0126 KA relative to UGCAUGU"}, {"binder": "B27", "binding signal": "0.00151 KA relative to UGCAUGU"}, {"binder": "B28", "binding signal": "0.00271 KA relative to UGCAUGU"}, {"binder": "B29", "binding signal": "0.00453 KA relative to UGCAUGU"}, {"binder": "B30", "binding signal": "0.0129 KA relative to UGCAUGU"}, {"binder": "B31", "binding signal": "0.0123 KA relative to UGCAUGU"}]}]}
